Measurements: PubChem BioAssay AID1851 (National Center for Advancing Translational Sciences (NCATS), 2009)
Values joined by “and” are separate entries in the source; they are usually repeats but may differ in a detail not shown here. Identical values can stand only once. About 5,800 (36%) of roughly 16,000 compounds were called active. Inconclusive results (about 23%) are left out. Calls come from the whole dose curve; as a rule, active = well fitted curve in the direction sought with a large enough effect; inconclusive = small, poorly fitted or top-dose-only effect, or effect the other way; inactive = no such curve, though single readings can be large or run the other way. The list shows a part of the results. The source holds several records for some structures; these can differ, active in one and inactive in another.
% is set by controls: 0 for no effect and ±100 for the full control effect.

These compounds were tested against Cytochrome P450 2C19 (Homo sapiens) (UniProt P33261) (assay: Cytochrome panel assay with activity outcomes). Conditions: recombinant CYP, pro-luciferin dealkylation, luminescence, p450-cyp2c19; series mostly up to 57.1 µM.
Sequence of Cytochrome P450 2C19 (Homo sapiens) (P33261 whole entry, looked up): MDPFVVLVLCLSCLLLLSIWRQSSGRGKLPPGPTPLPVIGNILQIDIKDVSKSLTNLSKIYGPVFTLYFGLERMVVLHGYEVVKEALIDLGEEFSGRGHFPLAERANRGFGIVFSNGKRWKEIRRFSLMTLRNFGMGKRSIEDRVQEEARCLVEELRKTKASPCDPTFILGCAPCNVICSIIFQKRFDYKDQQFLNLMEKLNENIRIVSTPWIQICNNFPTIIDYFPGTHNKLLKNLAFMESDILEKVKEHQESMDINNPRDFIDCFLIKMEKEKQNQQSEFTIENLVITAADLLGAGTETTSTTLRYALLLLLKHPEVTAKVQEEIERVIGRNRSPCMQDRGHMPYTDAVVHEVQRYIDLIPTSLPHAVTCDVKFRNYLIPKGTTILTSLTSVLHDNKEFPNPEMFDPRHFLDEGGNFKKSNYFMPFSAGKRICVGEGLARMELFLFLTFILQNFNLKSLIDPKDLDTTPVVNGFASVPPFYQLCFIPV
`CN(c1ccccc1)c1nc(-n2ccnc2)nc(-n2ccnc2)n1` was tested, and the AC50 was 1.78 µM (active). In the case of `C#CCSc1nnc(-c2cc3c(C(F)(F)F)nn(C)c3s2)n1C`, the AC50 is reported as “inactive”. `C[C@@H]1/C=C\CC(=O)OC[C@H]2O[C@@H](C=C[C@@H]2O)[C@H](C)/C=C\CC(=O)OC1` was tested, and the activity, negative = inhibition was -20.4% [at 11.4 µM] (inactive). `COc1ccc(-n2c(=O)c(C)nc3cncnc32)cc1` was tested, and the AC50 was “inactive”. For `O=C(O)Cc1cc(I)c(Oc2ccc(O)c(I)c2)c(I)c1`, the activity, negative = inhibition was -1.1% [at 25.6 µM] (inactive). In the case of `CC1(C)O[C@@H]2O[C@H]([C@H](O)CO/N=C3/[C@H]4O[C@@H]4[C@@H](O)[C@H]4[C@H]3CCn3c(=O)n(-c5ccccc5)c(=O)n34)[C@@H](O)[C@@H]2O1`, the activity, negative = inhibition is reported as -36.7% [at 11.4 µM] (inactive). For `COc1cccc(CSc2nnc(C(F)(F)F)n2Cc2ccc(F)cc2)c1`, the AC50 was 3.16 µM (active). In the case of `COc1ccccc1CNc1ncncc1-c1cccnc1`, the AC50 is reported as 10 µM (active). `CCCCCCCCCCCCCCCCCCOC[C@@H](COP(=O)([O-])OCC[N+](C)(C)C)OC` was tested, and the AC50 was “inactive”. In the case of `O=C(c1cc(C(F)(F)F)cc(C(F)(F)F)c1)N1CCC[C@@]2(CCN(Cc3ccncc3)C2)C1`, the AC50 is reported as 0.2 µM (active). `OC[C@@H]1NC[C@@H](O)[C@@H](O)[C@H]1O` was tested, and the AC50 was “inactive”. With `Cc1nc2c(ccc3nc(NC(=O)c4ccc5c(c4)OCCO5)sc32)s1` the AC50 was 2.51 µM (active). With `CCOCCCN1C(=O)CN(C2CCCCC2)C(=O)C1c1ccc(OCC)c(OC)c1` (centres undefined) the AC50 was “inactive”. For `COc1ccc(CC(=O)N2CCN(c3ccc(C4=NNC(=O)CC4C)cc3)CC2)cc1` (centres undefined), the AC50 was “inactive”. In the case of `c1ccc(-c2nc(NCCCn3ccnc3)c3oc4ccccc4c3n2)cc1`, the AC50 is reported as 0.158 µM (active). With `Cc1nc(SC2CC(=O)N(c3ccc([N+](=O)[O-])cc3)C2=O)nc2c1CCCC2` (centres undefined) the AC50 was 4.47 µM (active). `COc1cc([N+](=O)[O-])ccc1NC(=O)CCCOc1cccc(C)c1` was tested, and the AC50 was 3.98 µM (active). For `CCNc1ncc2ncc(=O)n(CCc3ccccc3)c2n1`, the AC50 was 0.631 µM (active). With `O=C(CC(=O)N/N=C\c1c(Cl)cccc1Cl)NCc1ccccc1` the AC50 was 2.51 µM (active). `CO[C@@H]1COC(=O)CC=C[C@@H](C)[C@@H]2C=C[C@H](O)[C@@H](COC(=O)C/C=C\[C@H]1C)O2` was tested, and the activity, negative = inhibition was -32.3% [at 11.4 µM] (inactive). For `Cc1noc(C)c1C(=O)N1CCC[C@@]2(CCN(C(=O)Nc3ccccc3)C2)C1`, the AC50 was “inactive”. `COc1ccc(N(C)S(=O)(=O)c2ccc3c(c2)CCC(=O)N3)cc1` was tested, and the AC50 was 6.31 µM (active). With `O=C1OCCC1Sc1nnc(-c2ccc(O)cc2)o1` (centres undefined) the AC50 was 10 µM (active). For `CCCCOc1ccc(OC(=O)c2cccnc2)cc1`, the AC50 was 17.8 µM (active). For `Cc1cnc(CNc2ncnc3ccc(-c4cccc(C#N)c4)cc23)cn1`, the AC50 was “inactive”. With `Clc1ccc(Cc2nc(-c3cccnc3)no2)cc1` the AC50 was 1.78 µM (active). With `COc1ccccc1CN(Cc1cc2cc3c(cc2[nH]c1=O)OCCO3)Cc1nnnn1Cc1ccco1` the AC50 was 7.08 µM (active). With `Cc1ccc(NC(=O)CSCC(=O)Nc2ccc(N3CCOCC3)c(Cl)c2)cc1` the AC50 was 14.1 µM (active). For `COc1ccccc1-c1cncnc1NCCc1cnc[nH]1`, the AC50 was 0.0794 µM (active). For `COc1ccc(-n2c(=O)c(C)nc3cnc(N(C)C)nc32)cc1`, the AC50 was “inactive”. In the case of `O=C(NCc1ccco1)c1ccccc1NS(=O)(=O)c1ccc(Br)s1`, the AC50 is reported as 1.58 µM (active). For `Cc1cc(C)c(NC(=O)NC(=O)c2ccc(F)cc2)c(C)n1`, the AC50 was “inactive”. For `COc1ccc2[nH]c(-c3ccccc3)c(CCNC(C)=O)c2c1`, the AC50 was 7.94 µM (active). With `C=CCN(CC=C)C(=O)C(=O)c1cc(C)n(-c2ccc([N+](=O)[O-])cc2)c1C` the AC50 was 0.126 µM (active). For `Clc1cccc(Cl)c1NC1=NCCN1`, the AC50 was “inactive and 5.01 µM (active)”. `COCCSc1nnc(NC(=O)C(C)(C)C)s1` was tested, and the AC50 was “inactive”. With `C[n+]1ccccc1/C=N\O` the AC50 was “inactive”. `COc1ccc(C(=O)N2CCC3(CC2)CN(C(=O)NC(C)C)C3)cc1` was tested, and the AC50 was “inactive”. With `NC(N)=N/N=C\c1ccc(C2CCNCC2)cc1` the activity, negative = inhibition was 23.7% [at 11.4 µM] (inactive). For `CC1(C)CC(NC(=O)c2ccc3c(c2)OCO3)CC(C)(C)N1`, the AC50 was “inactive”. With `Cc1cccc(NC(=O)C2(c3ccccc3)CC2(Cl)Cl)c1` (centres undefined) the AC50 was 1 µM (active). `CCOC(=O)n1c(=O)n(Cc2c(Cl)cccc2Cl)c2ccccc21` was tested, and the AC50 was 2 µM (active). `COc1cccc(-c2cncnc2N(C)Cc2ccco2)c1` was tested, and the AC50 was 7.94 µM (active). `CN(N=O)C(=O)N[C@H]1[C@@H](O)[C@H](O)[C@H](CO)O[C@@H]1O` was tested, and the activity, negative = inhibition was 16.7% [at 25.6 µM] (inactive). `CCCC[C@@H]1C[C@H]1C(NC(=O)Cc1ccccc1)c1ccc(Cl)cc1` (some centres undefined) was tested, and the AC50 was 0.0501 µM (active). With `O=c1ccn(-c2cccc(C(F)(F)F)c2)nc1-c1ccn(-c2ccccc2F)n1` the AC50 was 17.8 µM (active). For `c1ccc(C(CCN2CC3CCC(CC3)C2)c2ccccc2)cc1`, the activity, negative = inhibition was 21% [at 11.4 µM] (inactive). `CO[C@H]1COC(=O)[C@H](C)COC(=O)[C@@H](Cc2ccccc2)NC(=O)C/C=C\[C@H]1C` was tested, and the activity, negative = inhibition was -17.9% [at 11.4 µM] (inactive). For `COC(=O)[C@@]1(Cc2ccc(OC)cc2)[C@@H]2C(=CC(=O)[C@H]2CC(=O)C(=O)N(C)C)CN1C(=O)c1ccccc1`, the AC50 was “inactive”. With `CCOc1cccc2cc(C(N)=O)c(=NCc3ccccc3)oc12` the AC50 was 10 µM (active). In the case of `COc1ccc(-c2nc3cnc(N4CCNCC4)nc3n(C)c2=O)cc1`, the AC50 is reported as “inactive”. For `COc1cccc([C@@H]2Oc3ccc(OC)cc3/C(=N/O[C@@H](C)c3cc(-c4c(C)cc(C)cc4C)no3)[C@@H]2O)c1`, the AC50 was 1.58 µM (active). With `Cc1cccc(CNc2nc(-c3ccc4c(c3)OCO4)nc3ccccc23)c1` the AC50 was 3.16 µM (active). In the case of `O=C1c2ccccc2C(=O)N1CCCSc1ccccc1`, the AC50 is reported as 0.631 µM (active). `CCN(CC)CCNC(=O)c1cc(Br)c(N)cc1OC` was tested, and the activity, negative = inhibition was -17.9% [at 25.6 µM] (inactive). In the case of `COCCNC(=O)CSc1ncnc2sccc12`, the AC50 is reported as “inactive”. For `O=C(Cn1cc(C(=O)c2ccco2)c2ccccc21)NCc1ccco1`, the AC50 was 2.24 µM (active). For `COc1c2ccoc2nc2c(OC)c(OC[C@H](O)C(C)(C)O)ccc12`, the AC50 was “inactive”. `Cn1cccc1C(=O)C(=O)Nc1cccc(Cl)c1Cl` was tested, and the AC50 was 3.16 µM (active). For `COc1cccc2c1OC1(C)CC2/C(=C(\C)O)C(=O)N1` (centres undefined), the AC50 was “inactive”. For `O=C(NCC1CCCO1)c1cc(-c2ccc(Cl)cc2Cl)on1` (centres undefined), the AC50 was 15.8 µM (active). For `Cc1ccc(N2C(=O)c3n[nH]c(C)c3C2c2ccccn2)cc1` (centres undefined), the AC50 was “inactive”. In the case of `CCCc1cc(=O)[nH]c(SCc2cc(Cl)ccc2OC(F)F)n1`, the AC50 is reported as 2.82 µM (active). `Cc1cccc(C(=O)N2CCN(c3ccc([N+](=O)[O-])c(NCc4ccco4)c3)CC2)c1` was tested, and the AC50 was 7.94 µM (active). With `Clc1ccccc1-c1ccc2ncnc(NCc3cccnc3)c2c1` the AC50 was 0.01 µM (active). For `O=C(/C=C\NCC(=O)c1ccccc1)c1ccccc1`, the AC50 was 3.98 µM (active). In the case of `CCNc1ncc2nc(-c3cn(C)c4ccccc34)c(=O)n(Cc3cccc(OC)c3)c2n1`, the AC50 is reported as “inactive”. `Cc1c(N(C)CS(=O)(=O)O)c(=O)n(-c2ccccc2)n1C` was tested, and the AC50 was “inactive”. In the case of `O=C(c1cnccn1)N1CCC2(CC1)CN(C(c1ccccc1)c1ccccc1)C2`, the AC50 is reported as “inactive”. `C[C@@]1(C(NC(=O)Cc2ccc(C(F)(F)F)cc2)c2ccc(-c3ccccc3)cc2)C[C@H]1C1CCCCC1` (some centres undefined) was tested, and the AC50 was “inactive”. For `COC(=O)[C@@]1(Cc2ccccc2)[C@H]2c3cc(C(=O)N4CCCC4)n(Cc4ccc(O)c(OC)c4)c3C[C@H]2CN1C(=O)c1ccccc1`, the AC50 was 0.501 µM (active). For `CC1CN(C(=O)c2cc3c(s2)CCC3)CC(C)O1` (centres undefined), the AC50 was 14.1 µM (active). In the case of `O=C(c1cnccn1)N1CCC2(CCCN(c3ccccc3)C2)CC1`, the AC50 is reported as 0.501 µM (active). `CS(=O)(=O)N1CCC[C@@]2(CCN(c3ncccn3)C2)C1` was tested, and the AC50 was “inactive”. With `CC(C)NC[C@@H](O)COc1cccc2ccccc12` the AC50 was “inactive”. In the case of `CCN(CC)CCOC(=O)c1cc(Cl)c(N)cc1OC`, the AC50 is reported as “inactive”. With `CCOc1ccc(C(=O)CN2CCN(S(=O)(=O)c3ccc(F)cc3)CC2)cc1` the AC50 was 7.08 µM (active). For `COc1ccc(OC)c2[nH]c(=O)c(CCNC(=O)c3ccc(S(=O)(=O)N4CCCC4)cc3)cc12`, the AC50 was 11.2 µM (active). For `C[C@@H](C(=O)NCc1cccc2ccccc12)[C@H]1C[C@]1(C)[C@H](NC(=O)OCc1ccccc1)c1ccccc1`, the AC50 was 2.51 µM (active). With `CC1(C)OC(=O)NC1=O` the AC50 was “inactive”. With `COc1ccc(Oc2ncc3ncc(=O)n(CCc4ccccc4)c3n2)cc1` the AC50 was “inactive”. In the case of `COc1ccccc1NS(=O)(=O)c1cccc(C(=O)OCC(=O)Nc2cc(C)on2)c1`, the AC50 is reported as 7.94 µM (active). `COc1ccccc1CN1CCCC2(CCN(C(=O)c3c(C)noc3C)CC2)C1` was tested, and the AC50 was “inactive”. `O=C(/C=C\c1ccc(O)c(O)c1)O[C@@H]1C[C@](O)(C(=O)O)C[C@@H](O)[C@@H]1O` was tested, and the AC50 was “inactive”. For `COc1ccccc1CNc1ncnc2ccc(-c3ccc(N(C)C)cc3)cc12`, the AC50 was 10 µM (active). In the case of `CC(C)=CCC/C(C)=C/CO/N=C1/C[C@@H](O)[C@@H](O)[C@@H]2[C@@H]3C(=O)N(C(C)(C)C)C(=O)[C@H]3CC[C@@H]12`, the activity, negative = inhibition is reported as -29.1% [at 11.4 µM] (inactive). `COc1ccc(C(=O)Nc2ccc3c(c2)nc(CN2CCN(C(C)=O)CC2)n3C)cc1` was tested, and the AC50 was “inactive”. With `CCOC(=O)c1ccc(Nc2nc(-c3cccnc3)nc3ccccc23)cc1` the AC50 was 3.55 µM (active). For `S=C(NCCSCc1ccc(Cl)cc1Cl)Nc1ccccc1`, the AC50 was 1.12 µM (active). In the case of `COCCCNC(=O)C1CC(=O)N(CCc2ccc(OC)c(OC)c2)C1` (centres undefined), the AC50 is reported as “inactive”. In the case of `Cc1ccc(N(C(=O)c2csnn2)C(C(=O)NC(C)(C)C)c2cccs2)cc1` (centres undefined), the AC50 is reported as 2.51 µM (active). For `Cc1cc(C)c(S(=O)(=O)NCC2CCC(C(=O)NCc3ccc4c(c3)OCO4)CC2)c(C)c1` (centres undefined), the AC50 was 6.31 µM (active). In the case of `C[C@@]12C(=O)OC(=O)[C@@]1(C)[C@@H]1CC[C@@H]2O1`, the AC50 is reported as “inactive”. With `CCN1CCC[C@@H](OC(=O)C(c2ccccc2)c2ccccc2)C1` the AC50 was “inactive”.
